Reference: the supplement of paper PMC6992640
± gives the standard deviation of the averaged measurements.

Legend:
Test in all cases: cell viability (% of vehicle); higher = less cytotoxic
Details in all cases: 10 µM; 72 h
HCI01 = test system: HCI01 (cells of a triple-negative basal-like breast cancer xenograft)
HCI03 = test system: HCI03 (cells of an ER-positive luminal breast cancer xenograft)
HCI09 = test system: HCI09 (cells of a triple-negative luminal androgen receptor type breast cancer xenograft)
HCI11 = test system: HCI11 (cells of an ER-positive luminal breast cancer xenograft)
HCI13 = test system: HCI13 (cells of an ER-positive luminal breast cancer xenograft)
HCI16 = test system: HCI16 (cells of a triple-negative basal-like breast cancer xenograft)
UCD52 = test system: UCD52 (cells of a triple-negative basal-like breast cancer xenograft)
WHIM2 = test system: WHIM2 (cells of a triple-negative basal-like breast cancer xenograft)
WHIM30 = test system: WHIM30 (cells of a triple-negative basal-like breast cancer xenograft)
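Further: PDX cells carrying CMV promoter-driven luciferase, viability read as total photon flux per second by IVIS imaging following D-luciferin, vehicle control 0.1% DMSO.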

| Compound | cell viability (HCI01) | cell viability (HCI03) | cell viability (HCI09) | cell viability (HCI11) | cell viability (HCI13) | cell viability (HCI16) | cell viability (UCD52) | cell viability (WHIM2) | cell viability (WHIM30) |
| --- | --- | --- | --- | --- | --- | --- | --- | --- | --- |
| O=C(O)Cc1cc(I)c(Oc2ccc(O)c(I)c2)c(I)c1 [Tiratricol] | 112 ± 48 | 99 | 82.8 ± 6.7 | 87.2 | 42.5 ± 4.2 | 97.2 | 75.6 ± 7.3 | 103 ± 20 | 115 ± 6.8 |
| Cc1cc(C)nc(NS(=O)(=O)c2ccc(N)cc2)n1 [Sulfamethazine] | 86 ± 14 | 88.9 | 101 ± 3.9 | 89.6 | 112 ± 6.1 | 114 | 91.9 ± 5.5 | 95.7 ± 21 | 132 ± 1.9 |
| CC(C(=O)O)c1ccc2c(c1)[nH]c1ccc(Cl)cc12 (stereo not given) [Carprofen] | 175 ± 51 | 107 | 112 ± 6 | 95.3 | 102.2 ± 0.8 | 138 | 113 ± 3.4 | 152 ± 30 | 117.4 ± 0.51 |
| O=C1Cc2cc(CCN3CCN(c4nsc5ccccc45)CC3)c(Cl)cc2N1 [Ziprasidone] | 98.1 ± 6.7 | 102 | 82.1 ± 4.3 | 96.1 | 95.4 ± 36 | 67.2 | 86.8 ± 2 | 95.6 ± 6.5 | 100 ± 20 |
| CCCCc1ncc(C=C(Cc2cccs2)C(=O)O)n1Cc1ccc(C(=O)O)cc1.CS(=O)(=O)O [Eprosartan Mesylate] | 156 ± 27 | 129 | 106 ± 17 | 120 | 108 ± 12 | 134 | 124 ± 9.7 | 123 ± 9.3 | 198 ± 22 |
| CC(C(=O)[O-])c1cccc(Oc2ccccc2)c1.CC(C(=O)[O-])c1cccc(Oc2ccccc2)c1.[Ca+2] (stereo not given) [Fenoprofen Calcium] | 112 ± 34 | 100 | 101 ± 7.6 | 94.3 | 121 ± 16 | 105 | 83 ± 3.5 | 98.7 ± 7.4 | 169 ± 11 |
| CC(C)(Sc1cc(C(C)(C)C)c(O)c(C(C)(C)C)c1)Sc1cc(C(C)(C)C)c(O)c(C(C)(C)C)c1 [Probucol] | 83.1 ± 22 | 129 | 116 ± 8.1 | 89.7 | 94.85 ± 0.74 | 103 | 93.68 ± 0.28 | 90.5 ± 23 | 113 ± 1.5 |
| Cc1ccc(C(=O)C(C)CN2CCCCC2)cc1.Cl (stereo not given) [Tolperisone HCl] | 118 ± 20 | 118 | 101 ± 3.6 | 92.5 | 47.8 ± 8.8 | 109 | 92.3 ± 8.6 | 130 ± 6.4 | 110 ± 3.9 |
| CC(C)(C)NCC(O)COc1nsnc1N1CCOCC1.O=C(O)C=CC(=O)O (stereo not given) [Timolol Maleate] | 115.9 ± 0.17 | 116 | 106 ± 5.1 | 107 | 89.5 ± 12 | 120 | 96.4 ± 1.9 | 93.1 ± 15 | 112 ± 6.8 |
| Cl.NCCS [Cysteamine HCl] | 112 ± 4.3 | 112 | 93.4 ± 4.4 | 95.8 | 79.5 ± 5.4 | 108 | 92.8 ± 18 | 102.7 ± 1 | 102 ± 7 |
